Where “and” joins values, the source holds several entries; their conditions need not be identical. Equal values may be shown once. Calls of active or inactive are those of the source. No rule for the calls is given here.
Target: Cellular tumor antigen p53 (Homo sapiens) (UniProt P04637)
Test: GFP-p53 level modulators in HPV16+ cells – imaging, known kinase inhibitor set, EGFP/DsRed ratio (AID 1053116);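 also: test concentration not given here; cells exposed to compounds for 24 h at 37 °C before reading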
Conditions: GFP-p53 stability, stronger effect = higher value; EGFP object count: measured here: GFP-p53 positive objects count

Sequence of Cellular tumor antigen p53 (Homo sapiens) (P04637 whole entry, looked up): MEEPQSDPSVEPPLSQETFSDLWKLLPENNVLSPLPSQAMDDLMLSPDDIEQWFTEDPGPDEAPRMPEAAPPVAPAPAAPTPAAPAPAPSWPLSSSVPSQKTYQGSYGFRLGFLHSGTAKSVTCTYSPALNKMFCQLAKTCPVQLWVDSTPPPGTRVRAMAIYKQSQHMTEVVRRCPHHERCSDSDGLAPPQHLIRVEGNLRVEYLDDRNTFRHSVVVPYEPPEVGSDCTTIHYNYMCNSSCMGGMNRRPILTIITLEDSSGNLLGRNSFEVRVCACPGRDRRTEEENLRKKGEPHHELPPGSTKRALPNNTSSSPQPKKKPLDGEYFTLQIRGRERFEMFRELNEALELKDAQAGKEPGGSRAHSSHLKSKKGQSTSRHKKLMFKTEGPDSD

EGFP object count, 3.5:
Cc1ccc(C(=O)NC2CC2)cc1-c1ccc2[nH]ncc2c1

EGFP object count, 4:
COc1cc(N2CCN(C(C)C)CC2)ccc1Nc1nc(Nc2cccc(F)c2C(=O)O)c2cc[nH]c2n1

EGFP object count, 8.5:
COc1ccccc1Nc1ncc(-c2ccccc2)o1

EGFP object count, 1.5:
COC(=O)Nc1nc2ccc(S(=O)(=O)c3ccc(NC(=O)Nc4cc(C(F)(F)F)ccc4F)cc3)cc2[nH]1

EGFP/DsRed ratio, inactive:
Cc1ccc(C(=O)NC2CC2)cc1-c1ccc2[nH]ncc2c1 0.141
COc1cc(N2CCN(C(C)C)CC2)ccc1Nc1nc(Nc2cccc(F)c2C(=O)O)c2cc[nH]c2n1 0.0569
COc1ccccc1Nc1ncc(-c2ccccc2)o1 0.173
COC(=O)Nc1nc2ccc(S(=O)(=O)c3ccc(NC(=O)Nc4cc(C(F)(F)F)ccc4F)cc3)cc2[nH]1 0.00404

Test system: not listed separately
Test: inducers of IRF3 signaling, differentiated THP-1 – cell-based, PMA-stimulated THP-1, luminescence (AID 1053176)
Conditions: PMA-differentiated THP-1, IRF3 reporter luminescence; stronger effect = higher value

Fraction signal, inactive:
Cc1cc(-c2ccco2)cc(C)c1/C=C/c1cncc(-c2nn[nH]n2)c1 -0.008
Cc1ccc(Nc2ccnc(Nc3cccc(C(N)=O)c3)n2)cc1O -0.008
Clc1ccc(CNc2nccc(-c3cnn4ncccc34)n2)cc1 0
CCn1c(-c2nonc2N)nc2c(C#CC(C)(C)O)ncc(OC3CCNCC3)c21 0.001
O/N=C1/CCc2cc(-c3nc(C4CCNCC4)[nH]c3-c3ccncc3)ccc21 0.001
COc1cccc(-n2ncc3c(N/N=C/c4cccc(F)c4)ncnc32)c1 0.0035
CCCN1CCC(Oc2cc(Nc3nc(Nc4cccc(F)c4C(N)=O)c4cc[nH]c4n3)c(OC)cc2Cl)CC1 0.0095
CCOc1nccc2c1nc(-c1nonc1N)n2CC 0
CCn1c(-c2nonc2N)nc2ccc(F)cc21 0.0105
COc1cc(/C=N/Nc2ncnc3c2cnn3Cc2ccccc2)ccc1O 0.0995
NS(=O)(=O)c1ccc(N=Cc2c(O)[nH]c3ccc4ncsc4c23)cc1 -0.009 and 0.0005
